Values joined by “and” are separate entries in the source; they are usually repeats but may differ in a detail not shown here. Equal values may be shown once. Where a structure was tested more than once in an assay, its records may differ in their call. Active and inactive are the calls of the source. The calls were made as follows, unless noted: active = hit-call score of the fitted dose curve at least 0.9, where 1 is the maximum; inactive = score below 0.9.
Assays:
[1] = CCTE_Shafer_MEA_dev_inter_network_spike_interval_mean: CCTE's Neural Network Formation Assay for Mean Inter-network Spike Interval, Shafer Lab (AID 2284047);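 as to AC50: potency for a decrease in mean inter-network spike interval below DMSO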
How it was run: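 Primary rat cortical neurons on PEI-coated 48-well MEAs (16 electrodes/well) were exposed from plating day 0 to DIV 12, with dosing renewed at DIV 5 and 9. Recordings at DIV 5, 7, 9, 12 were collapsed by trapezoidal AUC, loss-of-signal fit vs DMSO.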

[2] = CCTE_Shafer_MEA_dev_network_spike_number: CCTE's Neural Network Formation Assay for Number of Network Spikes, Shafer Lab (AID 2284048);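 also: synchronized bursts across electrodes counted on days 5 7 9 12 and integrated as AUC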;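 as to AC50: fit as a loss of signal meaning fewer network spikes than DMSO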
How it was run: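 Primary rat cortical neurons were seeded at 1.5 x 10^5 cells/well on PEI-coated 16-electrode MEA wells with laminin, exposed from plating day 0, compound renewed at DIV 5 and 9. Network spikes were recorded on days 5, 7, 9, 12 and summarized as trapezoidal AUC versus DMSO.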

[3] = CCTE_Shafer_MEA_dev_network_spike_peak: CCTE's Neural Network Formation Assay for Mean Number of Electrodes in Network Spike, Shafer Lab (AID 2284049);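 as to AC50: fitted for loss of signal meaning fewer electrodes in network spikes than DMSO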
How it was run: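 Continuous 12-day exposure of rat cortical cultures, starting at plating, on MEA plates. Endpoint: electrodes participating in network-spike peaks, AUC across DIV 5–12, DMSO as negative control.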

[4] = CCTE_Shafer_MEA_dev_spike_duration_mean: CCTE's Neural Network Formation Assay for Mean Spike Duration, Shafer Lab (AID 2284051);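 also: mean network spike duration pooled as area under curve over DIV 5 to 12 recordings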;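 as to AC50: potency for a decrease in mean network spike duration versus DMSO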
How it was run: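 Rat cortical primary cultures, 48-well MEA (16 electrodes/well); compound from plating, renewed DIV 5, 9. Network spike duration (AxIS adaptive detector) recorded DIV 5/7/9/12, combined as trapezoidal AUC; loss direction vs DMSO.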

[5] = CCTE_Shafer_MEA_dev_network_spike_duration_std: CCTE's Neural Network Formation Assay for Standard Deviation of Network Spike Duration, Shafer Lab (AID 2284052);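 also: area under curve of spike duration SD across recording days 5 to 12; hits are decreases in network spike duration SD versus DMSO vehicle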
How it was run: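 Rat cortical cultures, 1.5 x 10^5 cells/well, exposed continuously from plating to DIV 12 with media/compound renewal at DIV 5, 9. Spontaneous activity recorded DIV 5/7/9/12, AxIS adaptive spike detector; AUC across days; negative direction vs DMSO.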

[6] = CCTE_Shafer_MEA_dev_per_network_spike_spike_number_mean: CCTE's Neural Network Formation Assay for Mean Number of Spikes in a Network Spike, Shafer Lab (AID 2284053);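 as to AC50: fitted as decrease in spikes per network spike relative to DMSO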
How it was run: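 Rat cortical primary cultures on 48-well MEA; compound from day 0, re-dosed with full media change DIV 5, 9. Recorded DIV 5, 7, 9, 12; spikes in 0.05 s window at network-spike peak ÷ total network spikes; AUC; loss vs DMSO.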

[7] = CCTE_Shafer_MEA_dev_per_network_spike_spike_percent: CCTE's Neural Network Formation Assay for Percent of Spikes in a Network Spike, Shafer Lab (AID 2284054)
How it was run: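 Primary rat cortical neurons on 16-electrode MEA wells (PEI-coated, laminin at plating), exposed from day 0 with renewal at DIV 5 and 9; spikes within 0.05 s of network-spike peaks over total spikes, AUC across days 5, 7, 9, 12.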

[8] = UKN5_HCS_SBAD2_cell_viability: Viability Assessment in the University of Konstanz (UKN) Leist Lab Neurite Outgrowth Assay in human iPSC-derived immature Dorsal Root Ganglia Neurons (UKN5) (AID 2284056)
How it was run: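 iPSC-derived immature peripheral neurons (SBAD2) seeded on Matrigel with CHIR99021, SU5402 and DAPT, dosed 1 h later for 24 h. Viability from Hoechst H-33342 and calcein-AM live staining, high-content imaging; bidirectional fit versus DMSO.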

DIO2 (gene 1734) = test: CCTE_GLTED_hDIO2: CCTE's human Deiodinase 2 (DIO2) Inhibition Assay, Great Lakes Toxicology and Ecology Division (GLTED) Lab (AID 2284050; active = hit-call score of the fitted dose curve at least 0.9, where 1 is the maximum)
How it was run: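 Cell-free human DIO2 enzyme was incubated with test chemical for 3 h; iodide liberated from substrate was then quantified by the Sandell-Kolthoff reaction (absorbance), run in triplicate. Loss of signal versus DMSO baseline indicated inhibition.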

DIO3 (gene 1735) = test: CCTE_GLTED_hDIO3: CCTE's human Deiodinase 3 (DIO3) Inhibition Assay, Great Lakes Toxicology and Ecology Division (GLTED) Lab (AID 2284055; active = hit-call score of the fitted dose curve at least 0.9, where 1 is the maximum;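 as to AC50: potency is for inhibition seen as loss of released iodide signal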)
How it was run: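 Cell-free assay with human DIO3 enzyme produced by adenovirus expression; enzyme incubated with test chemical for 3 hours. Liberated iodide then measured by Sandell-Kolthoff absorbance; loss of signal versus DMSO baseline indicates inhibition, run in triplicate.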

Measured: AC50

CCOP(=S)(Oc1cnc(C(C)(C)C)nc1)OC(C)C (centres undefined)
inactive: [1] | [2] | [5]
active: [2] 14.8 µM | [3] 85.8 µM and 13 µM | [4] 74.9 µM and 9.65 µM | [6] 67.3 µM and 9.31 µM | [7] 84.5 µM and 23 µM

CCCCSP(=O)(SCCCC)SCCCC
inactive: [1] | [2] | [5]
active: [3] 31.8 µM and 16 µM | [4] 50 µM and 16.1 µM | [6] 50 µM and 17 µM | [7] 68.3 µM and 49.9 µM

CCOP(=S)(OCC)Oc1cc(C)nc(C(C)C)n1
inactive: [1] | [2] | [3] | [4] | [5] | [6] | [7]
active: [3] 50 µM | [6] 16.1 µM | [7] 77 µM

CCOC(=O)CC(SP(=O)(OC)OC)C(=O)OCC (centres undefined)
not listed: DIO2 (gene 1734) | DIO3 (gene 1735)
inactive: all other assays above

C#CCC1=C(C)C(OC(=O)C2C(C=C(C)C)C2(C)C)CC1=O (centres undefined)
active: [1] 9.95 µM | DIO2 (gene 1734) 42.4 µM | [7] 2.64 µM | DIO3 (gene 1735) 34.5 µM
not listed: [8]
inactive: all other assays above

CCOP(=O)(NC(C)C)Oc1ccc(SC)c(C)c1 (centres undefined)
active: [2] 79.5 µM | [3] 51 µM | [4] 21 µM | [5] 10.1 µM | [6] 61.4 µM | [7] 11.7 µM
inactive: [1] | [2] | [3] | [4] | [5] | [6] | [7]

CC1=NNC(=O)N(/N=C/c2cccnc2)C1
not listed: [8] | DIO2 (gene 1734) | DIO3 (gene 1735)
inactive: all other assays above

O=[N+]([O-])c1cc(C(F)(F)F)c(Cl)c([N+](=O)[O-])c1Nc1ncc(C(F)(F)F)cc1Cl
active: [1] 1.9 µM | [2] 0.425 µM | [3] 1.06 µM | DIO2 (gene 1734) 2.04 µM | [4] 0.734 µM | [5] 0.291 µM | [6] 0.771 µM | [7] 0.742 µM | DIO3 (gene 1735) 2.04 µM

CCOP(=S)(OCC)OC(Cl)C(Cl)(Cl)Cl (centres undefined)
inactive: [1] | [2] | [5]
active: [1] 13.1 µM | [2] 23.1 µM | [3] 50 µM and 20.2 µM | [4] 50 µM and 23.4 µM | [5] 13.9 µM | [6] 50 µM and 17.4 µM | [7] 26.7 µM and 18.6 µM

CN(C)[C@@H]1C(=O)C(C(N)=O)=C(O)[C@@]2(O)C(=O)C3=C(O)c4c(O)cccc4[C@@](C)(O)[C@H]3[C@H](O)[C@@H]12
active: [3] 50 µM | DIO2 (gene 1734) 100 µM and 61.6 µM | [4] 66.2 µM | [6] 50 µM | [7] 89.4 µM | DIO3 (gene 1735) 71.9 µM and 25.6 µM and 24.8 µM
inactive: [1] | [2] | [5]

C=C(C)[C@H]1Cc2c(ccc3c2O[C@@H]2COc4cc(OC)c(OC)cc4[C@@H]2C3=O)O1
active: [1] 20.1 nM and 26.2 nM | [2] 14 nM and 10.7 nM | [3] 24.9 nM and 16.5 nM | [4] 35.4 nM and 21.1 nM | [5] 27.7 nM and 14.6 nM | [6] 0.0145 µM | [7] 16.8 nM and 13.3 nM | DIO3 (gene 1735) 2.39 µM
inactive: DIO2 (gene 1734)

CC(=NC#N)N(C)Cc1ccc(Cl)nc1
not listed: DIO2 (gene 1734) | DIO3 (gene 1735)
inactive: all other assays above

CC(C)[C@H](C(=O)O[C@H](C#N)c1cccc(Oc2ccccc2)c1)c1ccc(Cl)cc1
inactive: [1]
active: [2] 0.703 µM | [3] 4.07 µM | [4] 4.47 µM | [6] 3.72 µM | [7] 0.732 µM

CCOP(=S)(OCC)Oc1ccc([N+](=O)[O-])cc1
not listed: [8] | DIO2 (gene 1734) | DIO3 (gene 1735)
inactive: all other assays above

C[Si](Cn1cncn1)(c1ccc(F)cc1)c1ccc(F)cc1
active: [3] 4.71 µM | [4] 5.85 µM | [7] 20.1 µM
inactive: [1] | [2] | [5] | [6]

CC[C@H](C)[C@H]1O[C@]2(C=C[C@@H]1C)C[C@@H]1C[C@@H](C/C=C(\C)[C@@H](O[C@H]3C[C@H](OC)[C@@H](O[C@H]4C[C@H](OC)[C@@H](NC)[C@H](C)O4)[C@H](C)O3)[C@@H](C)/C=C/C=C3\CO[C@@H]4[C@H](O)C(C)=C[C@@H](C(=O)O1)[C@]34O)O2
inactive: [1] | [7]
active: [1] 0.16 µM | [2] 47.4 nM and 4.79 nM | [3] 106 nM and 9.12 nM | DIO2 (gene 1734) 31.3 µM | [4] 13 nM and 2.69 nM | [5] 5.01 nM and 3.04 nM | [6] 55.1 nM and 5.93 nM | [7] 0.517 µM | DIO3 (gene 1735) 33.6 µM | [8] 1.52 µM

CCOP(=S)(OCC)SCCSCC
not listed: [8] | DIO2 (gene 1734) | DIO3 (gene 1735)
inactive: all other assays above

C[N+]1(C)CCCCC1
active: [3] 15 µM
not listed: [8] | DIO2 (gene 1734) | DIO3 (gene 1735)
inactive: all other assays above

CCOP(=O)(OCC)Oc1cc(C)nc(C(C)C)n1
not listed: [8] | DIO2 (gene 1734) | DIO3 (gene 1735)
inactive: all other assays above

CC(Oc1cccc(Cl)c1)C(=O)O (centres undefined)
not listed: [8] | DIO2 (gene 1734) | DIO3 (gene 1735)
inactive: all other assays above

CON=C(C(=O)OC)c1ccccc1CON=C(C)c1cccc(C(F)(F)F)c1
active: [1] 969 nM and 1.72 µM | [2] 632 nM and 884 nM | [3] 871 nM and 742 nM | [4] 603 nM and 625 nM | [5] 642 nM and 886 nM | [6] 697 nM and 542 nM | [7] 981 nM and 686 nM

COP(=O)(NC(C)=O)SC (centres undefined)
not listed: [8] | DIO2 (gene 1734) | DIO3 (gene 1735)
inactive: all other assays above

CCCSP(=O)(OCC)SCCC
active: [3] 50 µM and 29.9 µM | [4] 36.2 µM and 27.2 µM | [6] 15.8 µM and 27.3 µM | [7] 24.3 µM and 26.5 µM
inactive: [1] | [2] | [5]

CCOP(=O)(SC(C)CC)N1CCSC1=O (centres undefined)
not listed: [8] | DIO2 (gene 1734) | DIO3 (gene 1735)
inactive: all other assays above

CC(C)N(C(=O)SCC(Cl)=C(Cl)Cl)C(C)C
active: [3] 15 µM | [4] 27.3 µM | [6] 15 µM | [7] 15 µM
inactive: [1] | [2] | [5]

CCNc1nc(Cl)nc(NC(C)(C)C#N)n1
inactive: DIO2 (gene 1734)
active: DIO3 (gene 1735) 21.5 µM

CCCOCC(=Nc1ccc(Cl)cc1C(F)(F)F)n1ccnc1
active: DIO2 (gene 1734) 2.92 µM | DIO3 (gene 1735) 2.38 µM

S=C1NCCN1
active: [4] 5.64 µM
not listed: [8] | DIO2 (gene 1734) | DIO3 (gene 1735)
inactive: all other assays above

CN1COCN(Cc2cnc(Cl)s2)C1=N[N+](=O)[O-]
not listed: [8] | DIO2 (gene 1734) | DIO3 (gene 1735)
inactive: all other assays above

CCCSP(=O)(OCC)Oc1ccc(Br)cc1Cl (centres undefined)
not listed: [8] | DIO2 (gene 1734) | DIO3 (gene 1735)
inactive: all other assays above

CCOP(=S)(OCC)Oc1ccc2c(C)c(Cl)c(=O)oc2c1
active: [3] 50 µM | [6] 24.4 µM | [7] 82.2 µM
inactive: [1] | [2] | [5]

CSC1=N[C@@](C)(c2ccccc2)C(=O)N1Nc1ccccc1
not listed: DIO2 (gene 1734) | DIO3 (gene 1735)
inactive: all other assays above

CC(C)=CC1C(C(=O)OCN2C(=O)C3=C(CCCC3)C2=O)C1(C)C (centres undefined)
active: [3] 1.98 µM | DIO2 (gene 1734) 70 µM
not listed: [8]
inactive: all other assays above

COP(=O)(OC)OC(Br)C(Cl)(Cl)Br (centres undefined)
inactive: [1]
active: [1] 2.15 µM | [2] 3.48 µM and 13.2 µM | [3] 9.05 µM and 11.9 µM | [4] 8.37 µM and 12.8 µM | [5] 4.26 µM and 9.92 µM | [6] 8.92 µM and 10.3 µM | [7] 8.6 µM and 12 µM

COP(=O)(OC)C(O)C(Cl)(Cl)Cl (centres undefined)
active: [2] 2.98 µM | [3] 75.4 µM and 15 µM | [4] 50 µM and 15 µM | [6] 50 µM and 15 µM | [7] 50 µM and 15 µM | [8] 9.96 µM
inactive: [1] | [2] | [5]

CCc1cccc(CC)c1N(COC)C(=O)CCl
active: DIO2 (gene 1734) 61.1 µM | DIO3 (gene 1735) 52.3 µM

From PubChem BioAssay (EPA / NIEHS)
